In PubChem BioAssay AID1159580 (chemical genetic matrix, 2015):
Where “and” joins values, the source holds several entries; their conditions need not be identical. Equal values may be shown once. The whole screen tested about 5,500 compounds, of which about 2,000 (36%) were called active. Not shown: some 18% with an inconclusive outcome. No stated cut-off is given here; in the data, active means normalized growth mostly below about 0.91 (no sharp cut-off); inconclusive means no clear call, values can overlap the other calls; inactive means mostly above about 0.92. This is one part of the list.

Assay: chemical genetic growth profiling, strain panel (AID 1159580);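 further: tested at 20 µM; growth read once vehicle control cultures reached saturation at 30 °C; 1 = growth at the plate median or of vehicle wells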
Conditions: S. cerevisiae deletion strains, growth OD

Measured: normalized growth

CC1OC(O[C@H]2/C=C/C=C/C=C/C=C/C=C/C=C/C=C/[C@H](C)[C@@H](O)[C@@H](C)[C@H](C)OC(=O)CC(O)CC(O)CCC(O)C(O)CC(O)C[C@]3(O)C[C@H](O)C(C(=O)O)C(C2)O3)C(O)[C@H](N)C1O (stereo partly drawn)
1.01 (inactive) and 0.099 (active): locus YHR030C, strain SLT2, stronger effect = lower value
inactive: locus YAL030W, strain snc1, stronger effect = lower value 0.995 | locus YBL061C, strain skt5, stronger effect = lower value 1 | locus YBR009C, strain hhf1, stronger effect = lower value 0.987 | locus YBR021W, strain FUR4, stronger effect = lower value 1.02 | locus YBR023C, strain chs3, stronger effect = lower value 0.957 | locus YBR229C, strain ROT2, stronger effect = lower value 0.996 | locus YBR231C, strain swc5, stronger effect = lower value 0.912 | locus YBR279W, strain paf1, stronger effect = lower value 0.984 | locus YCL011C, strain gbp2, stronger effect = lower value 1 | locus YCL016C, strain dcc1, stronger effect = lower value 0.996 | locus YCL029C, strain bik1, stronger effect = lower value 1.02 | locus YCL069W, strain vba3, stronger effect = lower value 0.977 | locus YDL035C, strain GPR1, stronger effect = lower value 1 | locus YDL040C, strain nat1, stronger effect = lower value 1.01 | locus YDL074C, strain BRE1, stronger effect = lower value 1.03 | locus YDL101C, strain DUN1, stronger effect = lower value 1 | locus YDL134C, strain PPH21, stronger effect = lower value 0.986 | locus YDL185W, strain tfp1, stronger effect = lower value 1.04 | locus YDL192W, strain arf1, stronger effect = lower value 1.01 | locus YDR101C, strain arx1, stronger effect = lower value 1.06 | locus YDR162C, strain NBP2, stronger effect = lower value 0.974 | locus YDR297W, strain sur2, stronger effect = lower value 0.981 | locus YDR318W, strain mcm21, stronger effect = lower value 0.999 | locus YDR388W, stronger effect = lower value 1.02 | locus YDR502C, strain sam2, stronger effect = lower value 1.01 | locus YEL061C, strain CIN8, stronger effect = lower value 1.01 | locus YER015W, strain faa2, stronger effect = lower value 1 | locus YER110C, stronger effect = lower value 1.01 | locus YER155C, strain BEM2, stronger effect = lower value 1 | locus YER167W, strain BCK2, stronger effect = lower value 1.01 | locus YGL078C, strain dbp3, stronger effect = lower value 1 | locus YGL167C, strain pmr1, stronger effect = lower value 1.05 | locus YGL173C, strain kem1, stronger effect = lower value 0.982 | locus YGL248W, strain PDE1, stronger effect = lower value 0.964 | locus YGR135W, strain pre9, stronger effect = lower value 0.997 | locus YGR229C, strain SMI1, stronger effect = lower value 0.904 | locus YGR252W, strain gcn5, stronger effect = lower value 0.952 | locus YHR027C, strain rpn1, stronger effect = lower value 0.991 | locus YHR079C, strain IRE1 (second series), stronger effect = lower value 1.01 | locus YHR094C, strain hxt1, stronger effect = lower value 1.01 | locus YHR129C, strain ARP1, stronger effect = lower value 1.01 | locus YHR200W, strain rpn10, stronger effect = lower value 1.02 | locus YIL066C, strain RNR3, stronger effect = lower value 0.996 | locus YIL073C, strain SPO22, stronger effect = lower value 1.11 | locus YIL125W, strain kgd1, stronger effect = lower value 1.01 | locus YIR030C, strain dcg1, stronger effect = lower value 1.01 | locus YJL095W, strain BCK1 (second series), stronger effect = lower value 1 | locus YJL134W, strain LCB3, stronger effect = lower value 1.01 | locus YJL154C, strain vps35, stronger effect = lower value 0.987 | locus YJL164C, strain tpk1, stronger effect = lower value 0.996 | locus YJL166W, strain qcr8, stronger effect = lower value 0.987 | locus YJL168C, strain set2, stronger effect = lower value 1.01 | locus YJL187C, strain SWE1 (second series), stronger effect = lower value 0.99 | locus YJR043C, strain POL32, stronger effect = lower value 0.95 | locus YJR066W, strain TOR1, stronger effect = lower value 1.01 | locus YJR075W, strain HOC1, stronger effect = lower value 1.03 | locus YKL009W, strain mrt4, stronger effect = lower value 0.963 | locus YKL068W, stronger effect = lower value 0.997 | locus YKL085W, strain MDH1 (second series), stronger effect = lower value 1 | locus YKL085W, strain MDH1, stronger effect = lower value 1 | locus YKL160W, strain elf1, stronger effect = lower value 0.975 | locus YKR001C, strain vps1, stronger effect = lower value 1.04 | locus YKR091W, strain srl3, stronger effect = lower value 1.01 | locus YLR039C, strain RIC1, stronger effect = lower value 1.07 | locus YLR058C, strain SHM2, stronger effect = lower value 0.984 | locus YLR102C, strain apc9, stronger effect = lower value 1.02 | locus YLR258W, strain gsy2, stronger effect = lower value 0.981 | locus YLR262C, strain YPT6 (second series), stronger effect = lower value 0.936 | locus YLR262C, strain YPT6, stronger effect = lower value 1.07 | locus YLR268W, strain sec22, stronger effect = lower value 1.06 | locus YLR320W, strain mms22, stronger effect = lower value 0.917 | locus YLR330W, strain CHS5, stronger effect = lower value 1.02 | locus YLR342W, strain FKS1 (second series), stronger effect = lower value 1.04 | locus YLR371W, strain rom2, stronger effect = lower value 1.03 | locus YLR418C, strain cdc73, stronger effect = lower value 0.973 | locus YML016C, strain PPZ1, stronger effect = lower value 0.986 | locus YML032C, strain rad52, stronger effect = lower value 0.996 | locus YML124C, strain tub3, stronger effect = lower value 1.01 | locus YMR078C, strain ctf18, stronger effect = lower value 1.02 | locus YMR223W, strain ubp8, stronger effect = lower value 0.992 | locus YMR263W, strain SAP30, stronger effect = lower value 1 | locus YMR307W, strain GAS1, stronger effect = lower value 0.768 | locus YNL067W, strain RPL9B, stronger effect = lower value 0.982 | locus YNL153C, strain GIM3, stronger effect = lower value 0.994 | locus YNL183C, strain NPR1, stronger effect = lower value 0.994 | locus YNL209W, strain ssb2, stronger effect = lower value 0.993 | locus YNL233W, strain BNI4, stronger effect = lower value 0.982 | locus YNL250W, strain rad50, stronger effect = lower value 1 | locus YNL271C, strain bni1, stronger effect = lower value 1.01 | locus YNL298W, strain CLA4, stronger effect = lower value 1.01 | locus YNL307C, strain MCK1, stronger effect = lower value 1.03 | locus YNR049C, strain mso1, stronger effect = lower value 0.991 | locus YNR052C, strain pop2, stronger effect = lower value 0.983 | locus YOL012C, strain htz1 0.984 | locus YOL147C, strain pex11, stronger effect = lower value 1.01 | locus YOR061W, strain CKA2, stronger effect = lower value 1.01 | locus YOR069W, strain VPS5, stronger effect = lower value 0.994 | locus YOR070C, strain gyp1, stronger effect = lower value 0.971 | locus YOR083W, strain WHI5, stronger effect = lower value 0.956 | locus YOR106W, strain vam3, stronger effect = lower value 0.983 | locus YOR136W, strain idh2, stronger effect = lower value 1.02 | locus YOR144C, strain elg1, stronger effect = lower value 1.01 | locus YOR184W, strain ser1, stronger effect = lower value 1 | locus YOR265W, strain rbl2, stronger effect = lower value 0.987 | locus YOR270C, strain vph1, stronger effect = lower value 0.792 | locus YOR316C, strain cot1, stronger effect = lower value 1.02 | locus YPL051W, strain arl3, stronger effect = lower value 1 | locus YPL241C, strain CIN2, stronger effect = lower value 1.01 | locus YPR119W, strain clb2, stronger effect = lower value 1.01 | locus YPR141C, strain kar3, stronger effect = lower value 1.01 | locus YPR163C, strain tif3, stronger effect = lower value 1.03 | locus YPR167C, strain met16, stronger effect = lower value 1.03 | strain wtn01, stronger effect = lower value 1.07
active: locus YAL021C, strain ccr4, stronger effect = lower value 0.0628 | locus YAL026C, strain drs2, stronger effect = lower value 0.059 | locus YBR171W, strain sec66, stronger effect = lower value 0.0768 | locus YCR088W, strain abp1, stronger effect = lower value 0.0609 | locus YDL005C, strain med2, stronger effect = lower value 0.0884 | locus YDR001C, strain nth1, stronger effect = lower value 0.0792 | locus YDR069C, strain doa4, stronger effect = lower value 0.0722 | locus YDR137W, strain rgp1, stronger effect = lower value 0.252 | locus YDR159W, strain sac3, stronger effect = lower value 0.696 | locus YDR195W, strain ref2 0.132 | locus YDR334W, strain swr1, stronger effect = lower value 0.115 | locus YDR335W, strain msn5, stronger effect = lower value 0.508 | locus YDR392W, strain spt3, stronger effect = lower value 0.07 | locus YEL003W, strain gim4, stronger effect = lower value 0.0549 | locus YEL037C, strain rad23, stronger effect = lower value 0.193 | locus YEL061C, strain CIN8 (second series), stronger effect = lower value 0.064 | locus YER016W, strain bim1, stronger effect = lower value 0.819 | locus YER111C, strain swi4, stronger effect = lower value 0.0759 | locus YER155C, strain BEM2 (second series), stronger effect = lower value 0.778 | locus YFR010W, strain ubp6, stronger effect = lower value 0.065 | locus YGL086W, strain mad1, stronger effect = lower value 1.07 [resistant] | locus YGL227W, strain vid30, stronger effect = lower value 0.0641 | locus YGL240W, strain doc1, stronger effect = lower value 0.856 | locus YGL253W, strain hxk2, stronger effect = lower value 0.0796 | locus YHR013C, strain ard1, stronger effect = lower value 1.38 [resistant] | locus YHR079C, strain IRE1, stronger effect = lower value 0.111 | locus YHR142W, strain chs7, stronger effect = lower value 0.843 | locus YJL092W, strain hpr5, stronger effect = lower value 0.0636 | locus YJL115W, strain asf1, stronger effect = lower value 0.893 | locus YJL129C, strain trk1, stronger effect = lower value 0.0757 | locus YKR026C, strain gcn3, stronger effect = lower value 0.0616 | locus YLL001W, strain dnm1, stronger effect = lower value 0.0851 | locus YLL026W, stronger effect = lower value 0.0668 | locus YLL041C, strain sdh2, stronger effect = lower value 0.0791 | locus YLR027C, strain aat2, stronger effect = lower value 0.0727 | locus YLR113W, strain HOG1, stronger effect = lower value 0.125 | locus YLR221C, strain rsa3, stronger effect = lower value 0.342 | locus YLR342W, strain FKS1, stronger effect = lower value 0.807 | locus YLR357W, strain rsc2, stronger effect = lower value 0.123 | locus YLR370C, strain arc18, stronger effect = lower value 0.112 | locus YLR384C, strain iki3, stronger effect = lower value 0.754 | locus YML120C, strain ndi1, stronger effect = lower value 0.0569 | locus YMR058W, strain fet3, stronger effect = lower value 0.0612 | locus YMR125W, strain sto1, stronger effect = lower value 0.0674 | locus YMR129W, stronger effect = lower value 0.0583 | locus YMR205C, strain PFK2, stronger effect = lower value 0.105 | locus YMR231W, strain pep5, stronger effect = lower value 0.881 | locus YNL071W, strain lat1, stronger effect = lower value 0.252 | locus YNL248C, strain rpa49, stronger effect = lower value 0.0699 | locus YNL322C, strain KRE1 (second series), stronger effect = lower value 0.092 | locus YOR001W, strain rrp6, stronger effect = lower value 0.0632 | locus YOR080W, strain dia2, stronger effect = lower value 0.389 | locus YOR231W, strain MKK1, stronger effect = lower value 0.109 | locus YOR290C, strain snf2, stronger effect = lower value 0.0611 | locus YPL078C, strain atp4, stronger effect = lower value 0.157 | locus YPL106C, strain sse1, stronger effect = lower value 0.319 | locus YPL240C, strain hsp82, stronger effect = lower value 0.108 | locus YPL256C, strain CLN2, stronger effect = lower value 0.122
0.993 (inactive) and 0.102 (active): locus YJL095W, strain BCK1, stronger effect = lower value
